We go through eleven molecules from ChEMBL document CHEMBL3988442, “University of Dundee, Small-Polar-MMV Screening Library” (2021).

Structures are written as SMILES. For some of these results: Results with a measured potency or affinity are listed apart.

Common to all, as to design: scale not given: direction of the effect not stated beside the values
The target in assay [1] is Protein translocase subunit SecA (Escherichia coli (strain K12)) (UniProt P10408). Put plainly: Assay to Identify E. coli SecA ATPase Inhibitors. In kind it is functional. The following applies: 30 µM.
Assay [2] has as its target T1, Ubiquitin-activating enzyme e1, putative (Leishmania donovani (strain BPK282A1)) (UniProt E9BSI1).
T1 sequence (whole entry): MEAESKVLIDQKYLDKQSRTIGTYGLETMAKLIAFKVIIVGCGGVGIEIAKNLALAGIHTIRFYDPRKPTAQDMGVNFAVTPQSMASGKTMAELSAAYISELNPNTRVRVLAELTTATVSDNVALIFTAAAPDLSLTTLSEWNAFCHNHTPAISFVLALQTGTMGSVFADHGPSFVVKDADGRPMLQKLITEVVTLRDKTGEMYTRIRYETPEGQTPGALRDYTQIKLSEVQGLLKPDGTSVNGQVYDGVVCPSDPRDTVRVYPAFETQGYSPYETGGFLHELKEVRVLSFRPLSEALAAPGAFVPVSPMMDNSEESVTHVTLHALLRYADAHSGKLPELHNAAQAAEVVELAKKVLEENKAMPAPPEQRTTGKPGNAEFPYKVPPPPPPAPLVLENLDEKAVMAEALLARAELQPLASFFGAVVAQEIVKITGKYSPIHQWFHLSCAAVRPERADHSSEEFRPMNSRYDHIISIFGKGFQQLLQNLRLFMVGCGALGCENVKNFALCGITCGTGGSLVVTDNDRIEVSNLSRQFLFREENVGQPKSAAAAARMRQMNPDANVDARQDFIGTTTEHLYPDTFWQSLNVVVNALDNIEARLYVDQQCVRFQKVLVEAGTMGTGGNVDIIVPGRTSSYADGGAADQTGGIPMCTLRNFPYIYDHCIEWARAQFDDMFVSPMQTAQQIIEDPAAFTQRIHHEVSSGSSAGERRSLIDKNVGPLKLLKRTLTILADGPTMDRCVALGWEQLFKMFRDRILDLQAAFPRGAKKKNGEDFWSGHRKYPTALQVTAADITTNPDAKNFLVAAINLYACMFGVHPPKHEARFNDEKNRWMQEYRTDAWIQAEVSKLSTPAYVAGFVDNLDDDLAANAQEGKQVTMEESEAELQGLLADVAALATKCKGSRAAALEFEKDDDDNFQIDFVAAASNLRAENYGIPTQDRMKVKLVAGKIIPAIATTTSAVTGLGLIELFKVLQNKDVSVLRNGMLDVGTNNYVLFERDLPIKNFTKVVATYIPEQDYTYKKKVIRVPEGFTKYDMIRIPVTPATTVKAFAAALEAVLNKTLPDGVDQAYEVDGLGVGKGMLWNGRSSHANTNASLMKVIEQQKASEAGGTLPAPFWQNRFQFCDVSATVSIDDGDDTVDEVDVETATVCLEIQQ
The experiment in a line: Leishmania donovani Ubiquitin Activating Enzyme (LdE1). In kind it is functional. Conditions: 30 µM.

Assay [3] concerns the target AMP-activated protein kinase, AMPK (Homo sapiens) (UniProt P54646+O43741+P54619+Q9UGJ0+Q9Y478+Q13131+Q9UGI9). Put plainly: AMP-dependent Kinase enzyme assay. An in vitro enzyme assay that detects ADP turnover that is directly proportional to AMPK activity. This uses naive AMPK that is activated during the assay with MK-8722. In kind it is functional. The following applies: 30 µM.

Assay [4] addresses Sialic acid-binding Ig-like lectin 9 (Homo sapiens) (UniProt Q9Y336). The experiment in a line: Hs-Siglec9 ALPHAscreen SOP 20170721. Conditions: 10 µM.
For the next assay, the system named is Trypanosoma cruzi. The experiment in a line: Trypanosoma cruzi phosphomannomutase and mannose-1-phosphate guanylyltransferase assay. In kind it is functional. The following applies: 10 µM.
Assay [5] deals with T2, Arginase-2, mitochondrial (Homo sapiens) (UniProt P78540).
T2 sequence (whole entry): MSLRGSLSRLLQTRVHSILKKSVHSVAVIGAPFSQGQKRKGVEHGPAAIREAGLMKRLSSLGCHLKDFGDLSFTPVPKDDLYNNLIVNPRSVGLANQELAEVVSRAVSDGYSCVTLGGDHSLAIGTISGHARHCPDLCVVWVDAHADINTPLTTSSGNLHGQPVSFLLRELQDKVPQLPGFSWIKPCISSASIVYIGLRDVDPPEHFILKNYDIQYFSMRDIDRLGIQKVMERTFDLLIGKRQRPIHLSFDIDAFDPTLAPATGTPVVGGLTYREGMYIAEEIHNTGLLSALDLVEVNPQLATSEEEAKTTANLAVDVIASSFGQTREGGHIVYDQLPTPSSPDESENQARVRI
The experiment in a line: in vitro enzyme assay to detect the production of urea directly proportional to the activity of Arginase II. Also: in the data most compounds retested in dose-response had high values. Conditions: 33.3 µM. In kind it is functional.

Assay [6] deals with T3, Proteasome subunit beta (Trypanosoma cruzi) (UniProt O96673).
T3 sequence (whole entry): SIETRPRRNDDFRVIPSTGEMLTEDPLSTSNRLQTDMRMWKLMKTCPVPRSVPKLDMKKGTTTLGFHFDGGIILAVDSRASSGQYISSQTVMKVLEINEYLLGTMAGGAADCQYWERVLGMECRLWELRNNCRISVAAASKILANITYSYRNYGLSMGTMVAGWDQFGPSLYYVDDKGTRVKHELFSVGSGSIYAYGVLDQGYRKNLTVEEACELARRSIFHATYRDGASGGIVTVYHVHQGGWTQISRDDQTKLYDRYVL
The experiment in a line: Trypanosoma cruzi proteasome chymotrypsin-like activity (TcProtChymo) assay. Also: in the data most compounds retested in dose-response had high values. It counts as functional. Conditions: 9.37 µM.

The species entered for a further assay is Homo sapiens. The experiment in a line: To identify inhibition of the IFN signalling (Jak-Stat) pathway via expression of an eGFP reporter gene under the control of an IFN-stimulated response element (ISRE) containing MxA promoter. In kind it is functional. Conditions: 30 µM. On the technique in general: A reporter such as luciferase makes a cellular process visible.

The target of assay [7] is T4, Tyrosyl-tRNA synthetase, putative (Trypanosoma cruzi (strain CL Brener)) (UniProt Q4DSP6).
T4 sequence (whole entry): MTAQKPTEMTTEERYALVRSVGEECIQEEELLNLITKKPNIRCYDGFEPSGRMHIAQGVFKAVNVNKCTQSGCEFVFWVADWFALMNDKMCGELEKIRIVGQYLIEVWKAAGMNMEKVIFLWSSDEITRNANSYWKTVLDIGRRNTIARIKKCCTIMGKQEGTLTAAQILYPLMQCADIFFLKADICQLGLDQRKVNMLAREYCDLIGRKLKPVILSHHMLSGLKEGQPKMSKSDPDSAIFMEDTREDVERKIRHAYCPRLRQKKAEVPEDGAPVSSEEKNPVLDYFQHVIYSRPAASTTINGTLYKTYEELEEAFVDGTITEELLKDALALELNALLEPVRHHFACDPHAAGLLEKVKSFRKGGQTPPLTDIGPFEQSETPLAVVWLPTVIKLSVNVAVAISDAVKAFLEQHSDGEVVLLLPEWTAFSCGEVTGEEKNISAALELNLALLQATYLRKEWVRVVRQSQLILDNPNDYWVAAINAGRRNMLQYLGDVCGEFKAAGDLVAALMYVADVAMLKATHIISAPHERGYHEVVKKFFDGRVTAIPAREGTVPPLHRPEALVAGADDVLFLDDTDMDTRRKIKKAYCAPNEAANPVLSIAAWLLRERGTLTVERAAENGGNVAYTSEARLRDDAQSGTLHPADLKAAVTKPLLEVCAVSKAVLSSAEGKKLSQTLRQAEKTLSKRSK
The experiment in a line: Trypanosoma cruzi tyrosyl tRNA synthetase (TcYRS) _High Tyrosine SOP. Also: in the data most compounds retested in dose-response had high values. It counts as functional. The following applies: 30 µM.

Assay [8] addresses T4, Tyrosyl-tRNA synthetase, putative (Trypanosoma cruzi (strain CL Brener)). Put plainly: Trypanosoma cruzi tyrosyl tRNA synthetase (TcYRS) SOP. It counts as functional. The following applies: 30 µM.
The target of assay [9] is Chromo domain-containing protein 1 (Saccharomyces cerevisiae (strain ATCC 204508 / S288c) (Baker's yeast)) (UniProt P32657). The experiment in a line: ScCHD-1 Enzyme Inhibition Assay. Also: in the data most compounds retested in dose-response had high values. In kind it is functional. The following applies: 30 µM.
Sequence of Chromo domain-containing protein 1 (Saccharomyces cerevisiae (strain ATCC 204508 / S288c) (Baker's yeast)) (P32657 whole entry, the tested form may be a part): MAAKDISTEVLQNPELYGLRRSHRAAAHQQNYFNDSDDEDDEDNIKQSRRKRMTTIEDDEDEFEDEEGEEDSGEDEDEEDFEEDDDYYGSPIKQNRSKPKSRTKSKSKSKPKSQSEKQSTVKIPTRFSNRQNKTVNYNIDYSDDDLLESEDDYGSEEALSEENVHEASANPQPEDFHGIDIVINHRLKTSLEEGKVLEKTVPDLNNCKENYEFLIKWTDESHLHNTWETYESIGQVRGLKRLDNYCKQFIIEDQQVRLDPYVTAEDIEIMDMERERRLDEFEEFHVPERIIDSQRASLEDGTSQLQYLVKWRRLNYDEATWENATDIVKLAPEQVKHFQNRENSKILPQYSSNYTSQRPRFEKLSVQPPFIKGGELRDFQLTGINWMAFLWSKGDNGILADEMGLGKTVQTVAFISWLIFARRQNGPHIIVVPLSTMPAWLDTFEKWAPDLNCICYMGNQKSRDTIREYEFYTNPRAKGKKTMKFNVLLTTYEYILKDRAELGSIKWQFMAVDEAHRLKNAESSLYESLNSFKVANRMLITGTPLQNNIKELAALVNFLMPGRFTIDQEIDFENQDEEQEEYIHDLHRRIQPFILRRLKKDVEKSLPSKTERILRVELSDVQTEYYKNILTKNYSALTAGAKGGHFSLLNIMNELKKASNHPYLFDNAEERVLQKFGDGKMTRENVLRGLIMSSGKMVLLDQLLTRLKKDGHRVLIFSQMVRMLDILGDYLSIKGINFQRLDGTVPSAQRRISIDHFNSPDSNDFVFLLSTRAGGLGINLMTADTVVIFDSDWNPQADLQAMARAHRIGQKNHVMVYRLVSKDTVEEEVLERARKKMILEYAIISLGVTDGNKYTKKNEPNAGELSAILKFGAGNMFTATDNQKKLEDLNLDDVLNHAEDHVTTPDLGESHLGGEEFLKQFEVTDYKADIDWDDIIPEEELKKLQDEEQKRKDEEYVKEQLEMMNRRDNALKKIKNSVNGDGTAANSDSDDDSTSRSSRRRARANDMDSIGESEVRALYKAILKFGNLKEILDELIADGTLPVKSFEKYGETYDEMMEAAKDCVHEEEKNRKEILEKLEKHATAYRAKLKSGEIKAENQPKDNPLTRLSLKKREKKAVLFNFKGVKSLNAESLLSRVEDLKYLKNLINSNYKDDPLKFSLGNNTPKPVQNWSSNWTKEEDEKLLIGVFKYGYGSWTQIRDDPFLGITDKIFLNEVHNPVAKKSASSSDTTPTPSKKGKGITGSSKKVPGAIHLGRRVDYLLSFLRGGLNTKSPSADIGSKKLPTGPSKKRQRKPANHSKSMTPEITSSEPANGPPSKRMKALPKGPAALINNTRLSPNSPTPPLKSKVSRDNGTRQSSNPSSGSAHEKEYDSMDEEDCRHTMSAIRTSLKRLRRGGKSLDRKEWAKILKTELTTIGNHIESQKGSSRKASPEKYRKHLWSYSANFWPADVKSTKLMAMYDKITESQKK

Sequence of Sialic acid-binding Ig-like lectin 9 (Homo sapiens) (Q9Y336 whole entry): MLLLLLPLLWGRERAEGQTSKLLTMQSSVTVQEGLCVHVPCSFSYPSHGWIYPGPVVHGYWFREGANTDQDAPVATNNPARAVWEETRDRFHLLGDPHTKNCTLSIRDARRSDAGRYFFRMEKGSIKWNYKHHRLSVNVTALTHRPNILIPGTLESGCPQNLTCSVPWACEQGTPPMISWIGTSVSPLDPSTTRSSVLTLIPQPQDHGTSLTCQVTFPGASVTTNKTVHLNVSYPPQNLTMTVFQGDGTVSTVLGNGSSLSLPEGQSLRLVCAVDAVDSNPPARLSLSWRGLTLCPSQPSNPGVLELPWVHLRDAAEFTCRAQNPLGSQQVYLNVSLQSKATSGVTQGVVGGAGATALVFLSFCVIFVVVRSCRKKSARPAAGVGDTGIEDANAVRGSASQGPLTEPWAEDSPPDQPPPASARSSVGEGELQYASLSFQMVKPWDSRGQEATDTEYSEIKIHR
Sequence of Protein translocase subunit SecA (Escherichia coli (strain K12)) (P10408 whole entry): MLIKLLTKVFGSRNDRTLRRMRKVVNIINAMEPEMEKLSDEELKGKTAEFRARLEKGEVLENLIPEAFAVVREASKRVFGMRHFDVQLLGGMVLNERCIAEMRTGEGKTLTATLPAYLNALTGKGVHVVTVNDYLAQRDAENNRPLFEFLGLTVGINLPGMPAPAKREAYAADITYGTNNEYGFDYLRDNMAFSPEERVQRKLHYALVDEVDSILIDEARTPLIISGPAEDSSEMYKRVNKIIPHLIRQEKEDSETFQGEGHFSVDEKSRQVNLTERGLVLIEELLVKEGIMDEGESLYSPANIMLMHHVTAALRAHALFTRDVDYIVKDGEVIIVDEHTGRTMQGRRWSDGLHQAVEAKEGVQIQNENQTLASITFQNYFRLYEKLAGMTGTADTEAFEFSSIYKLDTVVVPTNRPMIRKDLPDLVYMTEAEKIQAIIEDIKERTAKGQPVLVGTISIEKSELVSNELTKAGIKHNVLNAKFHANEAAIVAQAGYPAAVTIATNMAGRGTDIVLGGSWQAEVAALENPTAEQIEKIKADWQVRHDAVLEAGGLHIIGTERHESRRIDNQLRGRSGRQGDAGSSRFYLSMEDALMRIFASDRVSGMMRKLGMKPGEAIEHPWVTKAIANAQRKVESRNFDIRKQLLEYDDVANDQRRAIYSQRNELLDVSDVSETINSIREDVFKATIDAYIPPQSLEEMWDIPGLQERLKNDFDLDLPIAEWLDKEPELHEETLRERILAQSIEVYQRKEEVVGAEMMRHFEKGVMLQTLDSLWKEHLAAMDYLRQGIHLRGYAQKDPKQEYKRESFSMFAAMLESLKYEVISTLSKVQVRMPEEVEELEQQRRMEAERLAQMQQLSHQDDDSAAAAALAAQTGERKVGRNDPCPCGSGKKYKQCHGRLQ

For `c1coc(-c2noc(CN3CC(n4cccn4)C3)n2)c1`, the Percent Effect in assay [1] is -5.48%; in assay [2], 7.79%; in assay [3], 3%; in assay [4] it was -4.91%; in the assay with Trypanosoma cruzi, 0.49%; in assay [5] it was 1.05%. Moreover, the Percent Effect in assay [6] is 2.18%; in the assay filed under Homo sapiens it was 19.4%; in [7], 3.81%; in [8], 9.41%; in [9], -11.1%.
On to `CC(=O)N1CCCN(C(=O)NCc2cc[nH]n2)CC1`, for which the Percent Effect in assay [1] was -8.38%; in [2] it was 13.2%; in assay [3] it was -10.6%; in [4], 1.18%; with Trypanosoma cruzi, 11.1%; in [5], 1.08%. Besides, the Percent Effect in assay [6] was 14.6%; in the assay listed under Homo sapiens, 1%; in [7] it was 11.3%; in assay [8] it was 23.5%; in assay [9], -8.49%.
With `Cc1cnn(CC2CN(Cc3nnc(C4CC4)o3)CCO2)c1` (stereo unspecified), the Percent Effect in assay [1] was -7.99%; in assay [2] it was 5.41%; in assay [3] it was 87.3%; in assay [4], 7.35%; in the assay with Trypanosoma cruzi, -4.18%; in [5], -4.99%. The Percent Effect in assay [6] is -1.26%; in the assay listed under Homo sapiens it was 8.17%; in [7], 1.98%; in assay [8], 3.66%; in [9], 7.2%.
In the case of `Cc1ccc(S(=O)(=O)NC(=O)c2c(C)noc2C(C)C)cc1C`, the Percent Effect was -2.23% in assay [1]; 10.5% in assay [2]; -4.09% in [3]; 2.28% in [4]; 1.07% in the assay on Trypanosoma cruzi; -3.55% in assay [5]. The Percent Effect in [6] is 10.6%; in the assay filed under Homo sapiens it was -1.83%; in [7] it was 3.19%; in assay [8], 10.4%; in assay [9], -1.79%.
In the case of `O=C(CN1CCN(CC(O)C2CC2)CC1)NCc1ccc(F)cc1` (stereo unspecified), the Percent Effect in assay [1] was -3.06%; in assay [2], 10.4%; in assay [3] it was 6.87%; in assay [4], 0.218%; with Trypanosoma cruzi it was 4.83%; in assay [5], 9.68%. The Percent Effect in assay [6] was 13.1%; in the assay filed under Homo sapiens, 22.2%; in assay [7], 8.47%; in assay [8], 19.2%; in assay [9] it was -7.59%.
Consider `COCCN1CCC(NC(=O)C2(c3cc(C)cc(C)c3)CC2)CC1`, for which the Percent Effect in assay [1] was -5.08%; in assay [2], 0%; in assay [3], -4.53%; in assay [4], -1.6%; in the assay with Trypanosoma cruzi, -1.59%; in assay [5], 0.719%. The Percent Effect in [6] was -1.95%; in the assay filed under Homo sapiens, -10.6%; in assay [7], 1.48%; in [8], -1.24%; in [9], 6.15%.
Consider `O=C(NCC1CC1)[C@@H]1CCO[C@@H]2CCN(Cc3ccco3)C[C@H]21`, for which the Percent Effect in assay [1] was -1.9%; in [2] it was -2.67%; in [3], 1.99%; in assay [4] it was -4.47%; with Trypanosoma cruzi, -2.9%; in assay [5], -55.7%. The Percent Effect is -1.2% in [6]; 5.41% in the assay listed under Homo sapiens; -3.12% in assay [7]; -10% in [8]; -0.123% in [9].
In the case of `COc1cccc(CN2CCC(c3cc(O)nc(C)n3)C2)c1` (stereo unspecified), the Percent Effect is -3.18% in [1]; 12.2% in [2]; 6.93% in [3]; 3.66% in assay [4]; 2.37% in the assay with Trypanosoma cruzi; -3.02% in [5]. Further, the Percent Effect was 11.7% in assay [6]; 29.9% in the assay listed under Homo sapiens; 6.45% in assay [7]; 14.3% in assay [8]; -5.62% in assay [9].
For `CC(=O)N1CCCCC1c1nc(N)ncc1-c1ccccc1` (stereo unspecified), the Percent Effect in assay [1] is -3.36%; in assay [2], 13.3%; in assay [3], 9.28%; in assay [4], -4.89%; in the assay on Trypanosoma cruzi, 5.32%; in [5] it was 19.8%. Besides, the Percent Effect in [6] was 6.78%; in the assay listed under Homo sapiens, 8.42%; in assay [7], 6.38%; in [8], 14.1%; in [9], -3.68%.
`O=C(Nc1cn[nH]c1)c1ccc(O)nc1`: the Percent Effect in assay [1] was -0.619%; in assay [2], 13.2%; in assay [3] it was 4.46%; in [4], 12.7%; in the assay on Trypanosoma cruzi it was 2.82%; in [5], -0.766%. Also, the Percent Effect in assay [6] was 5.68%; in the assay filed under Homo sapiens, 1.45%; in assay [7], 8.33%; in [8], 21.9%; in assay [9] it was -8.54%.
In the case of `O=C(NCCCn1cccn1)N1CCCC1c1ccncc1` (stereo unspecified), the Percent Effect in [1] is -5.24%; in [2] it was 2.67%; in [3], -0.283%; in assay [4], 0.781%; with Trypanosoma cruzi, -6.13%; in assay [5], -1.56%. The Percent Effect was 15.3% in assay [6]; 25.4% in the assay filed under Homo sapiens; 0.546% in assay [7]; 1.24% in [8]; -6.79% in [9].
